Data taken from PubChem BioAssay AID1851 (National Center for Advancing Translational Sciences (NCATS), 2009).
The whole screen tested about 16,000 compounds, of which about 5,100 (32%) were called active. Inconclusive results (about 25%) are left out. The call rests on the fitted dose curve; in most records, active means well fitted curve in the direction sought with a large enough effect; inconclusive means small, poorly fitted or top-dose-only effect, or effect the other way; inactive means no such curve, though single readings can be large or run the other way. The list shows a part of the results.
On the % scale 0 is the no-effect control and ±100 the full control effect.

Each molecule was assayed against Cytochrome P450 3A4 (Homo sapiens) (UniProt P08684) (assay: Cytochrome panel assay with activity outcomes). Settings: recombinant CYP, pro-luciferin dealkylation, luminescence, p450-cyp3a4; series mostly up to 57.1 µM.
Chain of Cytochrome P450 3A4 (Homo sapiens) (P08684 whole entry, looked up): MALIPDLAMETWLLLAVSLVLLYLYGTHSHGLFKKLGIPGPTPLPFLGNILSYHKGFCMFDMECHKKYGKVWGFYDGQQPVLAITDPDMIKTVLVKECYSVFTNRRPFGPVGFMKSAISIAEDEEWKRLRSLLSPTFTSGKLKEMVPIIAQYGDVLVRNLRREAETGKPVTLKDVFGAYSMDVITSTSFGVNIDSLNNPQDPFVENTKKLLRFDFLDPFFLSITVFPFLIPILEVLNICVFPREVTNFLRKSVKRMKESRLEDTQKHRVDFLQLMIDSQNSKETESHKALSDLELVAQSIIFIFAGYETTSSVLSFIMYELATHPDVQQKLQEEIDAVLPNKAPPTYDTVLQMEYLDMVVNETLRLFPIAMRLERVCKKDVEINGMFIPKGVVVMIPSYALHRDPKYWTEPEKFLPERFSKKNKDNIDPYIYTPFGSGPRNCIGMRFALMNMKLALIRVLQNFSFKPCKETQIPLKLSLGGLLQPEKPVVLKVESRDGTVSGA
Cn1cnc([N+](=O)[O-])c1Sc1nc(N)nc2c1ncn2[C@H]1C[C@H](O)[C@@H](CO)O1 was tested, and the activity, negative = inhibition was -4.33% [at 11.4 µM] (inactive).
In the case of CCN(Cc1ccccc1)Cc1cccc([N+](=O)[O-])c1, the AC50 is reported as “inactive”.
CCc1ccccc1NC(=O)CSc1nc(-c2ccccc2)nn1C(=O)c1cccc([N+](=O)[O-])c1 was tested, and the activity, negative = inhibition was -8.74% [at 2.29 µM] (inactive).
For COC(=O)c1ccccc1NC(=O)c1cc2nc(C3CC3)cc(C(F)(F)F)n2n1, the AC50 was “inactive”.
In the case of NCCSSCCN, the AC50 is reported as “inactive”.
In the case of COc1cccc(Nc2ncc3nc(-c4cc(F)cc(F)c4)c(=O)n(CCC#N)c3n2)c1, the AC50 is reported as 10 µM (active).
In the case of N#Cc1c(NC(=O)CCC(=O)O)ccc2ccccc12, the activity, negative = inhibition is reported as -1.16% [at 11.4 µM] (inactive).
For CC1CCN(CCCn2c(=S)[nH]c3ccc(N4CCOCC4)cc3c2=O)CC1, the AC50 was “inactive”.
For COc1ccc(Cc2c(N)nc(N)nc2N)cc1, the AC50 was “inactive”.
In the case of O=c1c(-c2nnc(SCc3ccc(Cl)cc3Cl)o2)cccn1Cc1ccccc1, the AC50 is reported as 22.4 µM (active).
With COCCn1c(=O)c(-c2cccc(C#N)c2)nc2cnc(N3CCNCC3)nc21 the AC50 was 20 µM (active).
With CC1Cc2ccccc2N1C(=O)Cn1cc([N+](=O)[O-])cn1 (stereo unspecified) the AC50 was “inactive”.
For COc1ccccc1OC[C@H](O)COC(N)=O, the AC50 was “inactive”.
With O=C(CCl)Nc1ccc(Oc2cnc3ccccc3n2)cc1 the AC50 was 14.1 µM (active).
With Cc1cc(C)n(-c2nc3c(c(=O)[nH]c(=O)n3C)n2CC(C)C)n1 the AC50 was “inactive”.
With COc1cc(C)ccc1OCCCOc1ccccc1Br the activity, negative = inhibition was 3.33% [at 2.29 µM] (inactive).
With O=C(NNS(=O)(=O)c1ccc(Cl)cc1)NC1CCCCC1 the AC50 was “inactive”.
For CS(=O)(=O)Nc1cccc(-c2cncnc2-n2ccnc2)c1, the AC50 was 7.94 µM (active).
CN(NC(=O)NN)c1ncc(C(F)(F)F)cc1Cl was tested, and the AC50 was 14.1 µM (active).
For Clc1ccccc1-c1nccc(NCCN2CCOCC2)n1, the AC50 was 15.8 µM (active).
With Cc1ccc(Cn2cccc(NC(=O)NC3CCCCC3)c2=O)cc1 the AC50 was 12.6 µM (active).
With COc1cccc(C(=O)Nc2nc3c(s2)CN(C)CC3)c1 the AC50 was “inactive”.
With c1ccc(CN(CC2=NCCN2)c2ccccc2)cc1 the AC50 was “inactive”.
Nc1nc(-c2cccnc2)cc(-c2cc(-c3cccnc3)nc(N)n2)n1 was tested, and the activity, negative = inhibition was -3.62% [at 11.4 µM] (inactive).
Clc1ccc(N2CCCCCC2)nn1 was tested, and the AC50 was “inactive”.
In the case of COC(=O)[C@@]1(Cc2ccccc2)[C@H]2c3cc(C(=O)N4CCCC4)[nH]c3C[C@H]2CN1C(=O)c1ccccc1, the AC50 is reported as 2.51 µM (active).
